# aSyn yeast inh: alpha-synuclein toxicity inhibition in yeast; hit rate 0.14% among 370,000; Potency, µM (doses to about 46.1 µM), inactives show at the highest dose growth rescue (activation), most hits filed as activators; Yeast expressing alpha-synuclein, growth rescue, BacTiter-Glo, 24 h; further: % of control where 0% means no effect; nearly all actives have a fitted effect of over 65% in size
#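 Screening used galactose-induced yeast with toxic alpha-synuclein levels, exposed to compound for 24 hr at 30 deg C. Cell growth, read with BacTiter-Glo luminescence, gave the measured signal.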
# TDP43 rescue: rescues yeast growth from TDP-43 toxicity | TDP-43 expressing yeast growth rescue, BacTiter-Glo, 24 h | Potency, µM (doses to about 46.1 µM), for inactives: at the highest dose growth rescue (activation), usual class: activators | hit rate 1.8% among 410,000; further: % of control where 0% means no effect; nearly all actives have a fitted effect of over 50% in size
#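 Growth rescue of TDP-43-toxic yeast measured as ATP luminescence (BacTiter-Glo). Cells grown to mid-log in raffinose, induced in galactose at OD600=0.02, exposed to compound 24 hr at 30 deg C.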
# FUS yeast rescue: suppressors of FUS proteinopathy in yeast; Potency, µM (titrated, usually from 76.6 µM), hits mostly activators; hit rate 0.24% among 390,000; S. cerevisiae FUS-expressing, growth rescue, OD600, 24 h; AID 1347120;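 further: plate controls were DMSO vehicle for no effect and reference control for full effect; nearly all actives have a fitted effect of over 55% in size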
#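 Compound concentration series was pinned onto galactose-induced FUS-expressing yeast seeded at OD 0.005. Plates sat 24hr at 30C; absorbance at 600 nm gave growth. DMSO served as background control.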
# Abeta rescue: compounds reversing amyloid beta toxicity in yeast; yeast expressing A-beta42, growth rescue, OD600, 48 h; response scale: 0% DMSO, 100% iron-clioquinol control; Potency, µM (highest dose often 46.1 µM), hits mostly activators; hit rate 0.063% among 410,000; AID 1347071; further: nearly all actives have a fitted effect of over 55% in size
#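 Yeast growth medium received pinned compounds, then yeast cells expressing toxic A-beta were added; plates incubated at 30 C for 48 hr. Growth read as absorbance at 600 nm, normalized to DMSO and equimolar FeCl3 plus clioquinol controls.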
# Starred values were filed as active, the others as inactive; i = inactive; ? = inconclusive; · = no result given. Sampled rows, rich in hits. Any-hit rate of the full collection: about 2.1%. The call rests on the fitted dose curve; in most records, active means well fitted curve in the direction sought with a large enough effect; inconclusive means small, poorly fitted or top-dose-only effect, or another doubt; inactive means no such curve, though single readings can be large; an effect the other way counts as inactive or inconclusive. Potency means the concentration at half of the fitted maximal effect.
SMILES,aSyn yeast inh,TDP43 rescue,FUS yeast rescue,Abeta rescue
Cc1ccccc1C(=O)Nc1ccccc1NC(=O)c1ccccc1Br,-3%,1%,i,i
CC1=NOC(=O)/C1=C/c1ccc(O)c(Cl)c1,-8%,18%,i,i
CCOC(=O)c1ccc(NC(=O)c2ccccc2N(C)S(=O)(=O)c2ccccc2)cc1,6%,35µM*,·,i
O=C(NC(=S)NCc1ccccc1)c1cccnc1,-1%,3%,i,i
Cc1n[nH]c(C)c1N=Nc1ccc(Br)cc1,-19%,3.5µM*,i,i
COc1ccc(CN2C(=O)CSCCC2(C)c2nnnn2-c2c(C)cccc2C)cc1 (configuration not stated),·,·,i,·
Cn1nc(C(=O)NCc2ccccc2)c2c1-c1ccccc1SC2,·,20µM*,i,i
CC[N+](CC)(CC)CCOc1ccc(/C=C/c2ccccc2)cc1,10%,35µM*,i,i
COc1cccc(OC)c1-c1nn2c(-c3ccco3)nnc2s1,·,-2%,i,i
CCOC(=O)C1CCN(C(=O)C(Cc2ccc3c(c2)OCO3)NC(C)=O)CC1 (configuration not stated),·,·,i,·
COc1ccc(-c2csc(Nc3ncccc3C)n2)cc1OC,-30%,14µM*,i,i
O=C(NCc1cccs1)C1CCN(S(=O)(=O)c2ccc([N+](=O)[O-])cc2)CC1,·,·,i,·
CCOC(=O)[C@@]12CCC3=C1N(CCC3)C(=O)[C@H](CC(=O)NCCCOC)C2,·,·,i,·
O=C(COC(=O)Cc1ccc(Br)cc1)Nc1ccc(Cl)cn1,-15%,11µM*,i,?
O=C(Nc1ncc2c(n1)-c1ccccc1CC2)c1ccc(F)cc1,5%,10µM*,i,i
CCC(=O)NC(c1ccco1)c1cc(Cl)c2cccnc2c1O (configuration not stated),11µM*,17%,i,i
O=C(N/N=C/C=C/c1ccccc1)NC1CCCCC1,?,18µM*,i,?
CCCCCN1CCCCC(NC(=O)c2ccc3ccccc3c2)C1=O (configuration not stated),·,·,i,·
CSc1nc(N2CCOCC2)c2ccccc2n1,-7%,-13%,i,i
CCNC(=S)NNC(=O)CSc1nnc(-c2ccccc2)n1-c1ccc(Cl)cc1,·,·,i,·
O=C(Nc1ccccc1)OCC1CCCO1 (configuration not stated),2%,3%,i,i
CC(C(=O)Nc1ccccc1Br)c1ccc([N+](=O)[O-])cc1 (configuration not stated),7%,10%,i,i
COc1ccc(CC(=O)O/N=C(\N)c2ccc(OC)cc2)cc1,11%,18µM*,i,i
Cc1cccc(NC(=O)c2cnn(-c3ccccc3)c2C)c1C,-8%,0%,i,i
CCOC(=O)C1=C(C)N=c2s/c(=C\c3ccc(OCC(=O)O)c(OC)c3)c(=O)n2C1c1ccc(OC)cc1 (configuration not stated),1%,8%,35µM*,i
SMILES,aSyn yeast inh,TDP43 rescue,FUS yeast rescue,Abeta rescue
Cc1cccc(CS(=O)(=O)c2ncc(Cl)c(C(=O)Nc3c(C)cccc3C)n2)c1,2%,?,?,i
COC(=O)c1cccc(NC(=S)Nc2cc(Cl)ccc2OC)c1,5%,22µM*,i,i
O=C1Cc2ccccc2C1=C1C=c2ccccc2=C1,1%,·,·,·
O=[N+]([O-])c1ccccc1-c1cc(-c2cc(Cl)ccc2O)n[nH]1,0%,13µM*,·,i
Cc1cccc(/C(N)=N/OC(=O)c2cccnc2)c1,-8%,11µM*,i,i
O=C1c2ccccc2-n2c1nc1ccccc1c2=O,-8%,-14%,i,i
Cc1ccc(Nc2nc(CSc3nnnn3-c3ccccc3)cs2)cc1,-8%,14µM*,i,i
Cc1cc2n(n1)C(c1c[nH]c3ccccc13)Nc1ccccc1-2 (configuration not stated),-33%,7.9µM*,·,i
c1ccc2[nH]c(CNc3nc(N4CCOCC4)nc4c3ncn4-c3ccsc3)nc2c1,·,·,i,·
Cc1ccc(Sc2ccc(N)cc2C#N)cc1,13%,22µM*,·,i
COCCn1c(SCc2cnc(-c3ccccc3)s2)nnc1-c1ccncc1,-6%,2%,i,i
